In PubChem BioAssay AID1159580 (chemical genetic matrix, 2015):
Where “and” joins values, the source holds several entries; their conditions need not be identical. Equal values may be shown once. Out of some 5,500 compounds screened, about 2,000 (36%) were called active. Inconclusive results (about 18%) are left out. No stated cut-off is given here; in the data, active means normalized growth mostly below about 0.91 (no sharp cut-off); inconclusive means no clear call, values can overlap the other calls; inactive means mostly above about 0.92. This is one part of the list.

Experiment: chemical genetic growth profiling, strain panel (AID 1159580);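 further: tested at 20 µM; growth read once vehicle control cultures reached saturation at 30 °C; 1 = growth at the plate median or of vehicle wells; lower values mean less growth of the strain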
Conditions: S. cerevisiae deletion strains, growth OD

Measured: normalized growth

NC1(C(=O)O)CC1
inactive: locus YAL013W, strain DEP1, hits give low values 1 | locus YAL021C, strain ccr4, hits give low values 1.04 | locus YAL026C, strain drs2, hits give low values 1.04 | locus YAL030W, strain snc1, hits give low values 1.02 | locus YAL040C, strain CLN3, hits give low values 0.98 | locus YBL061C, strain skt5, hits give low values 1.04 | locus YBR009C, strain hhf1, hits give low values 1.02 | locus YBR021W, strain FUR4, hits give low values 1.01 | locus YBR023C, strain chs3, hits give low values 1.03 | locus YBR171W, strain sec66, hits give low values 1.04 | locus YBR229C, strain ROT2, hits give low values 1.01 | locus YBR231C, strain swc5, hits give low values 1.02 | locus YBR279W, strain paf1, hits give low values 1.02 | locus YCL011C, strain gbp2, hits give low values 1.02 | locus YCL016C, strain dcc1, hits give low values 1.04 | locus YCL029C, strain bik1, hits give low values 1.02 | locus YCL061C, strain MRC1, hits give low values 1.02 | locus YCL069W, strain vba3, hits give low values 1.02 | locus YCR088W, strain abp1, hits give low values 1.02 | locus YDL005C, strain med2, hits give low values 1.03 | locus YDL035C, strain GPR1, hits give low values 1.03 | locus YDL040C, strain nat1, hits give low values 1.02 | locus YDL074C, strain BRE1, hits give low values 1.01 | locus YDL101C, strain DUN1, hits give low values 1.01 | locus YDL134C, strain PPH21, hits give low values 1.01 | locus YDL185W, strain tfp1, hits give low values 1.03 | locus YDL192W, strain arf1, hits give low values 1.02 | locus YDR001C, strain nth1, hits give low values 1.02 | locus YDR069C, strain doa4, hits give low values 1.04 | locus YDR101C, strain arx1, hits give low values 1 | locus YDR137W, strain rgp1, hits give low values 1.06 | locus YDR150W, strain NUM1, hits give low values 1.01 | locus YDR159W, strain sac3, hits give low values 1.02 | locus YDR162C, strain NBP2, hits give low values 1.03 | locus YDR195W, strain ref2 1.02 | locus YDR297W, strain sur2, hits give low values 1.03 | locus YDR318W, strain mcm21, hits give low values 1.03 | locus YDR334W, strain swr1, hits give low values 1.03 | locus YDR335W, strain msn5, hits give low values 1.04 | locus YDR363W, strain ESC2, hits give low values 0.986 | locus YDR388W, hits give low values 1.01 | locus YDR392W, strain spt3, hits give low values 1.05 | locus YDR502C, strain sam2, hits give low values 1.02 | locus YEL003W, strain gim4, hits give low values 1.02 | locus YEL037C, strain rad23, hits give low values 1.02 | locus YEL061C, strain CIN8 (second series), hits give low values 1.03 | locus YEL061C, strain CIN8, hits give low values 1 | locus YER002W, strain NOP16, hits give low values 0.981 | locus YER015W, strain faa2, hits give low values 1.03 | locus YER016W, strain bim1, hits give low values 1.04 | locus YER110C, hits give low values 1.03 | locus YER111C, strain swi4, hits give low values 1.01 | locus YER155C, strain BEM2 (second series), hits give low values 1.02 | locus YER155C, strain BEM2, hits give low values 0.998 | locus YER167W, strain BCK2, hits give low values 1.05 | locus YFR010W, strain ubp6, hits give low values 1.01 | locus YGL078C, strain dbp3, hits give low values 1.02 | locus YGL086W, strain mad1, hits give low values 1.03 | locus YGL167C, strain pmr1, hits give low values 1.04 | locus YGL173C, strain kem1, hits give low values 1.03 | locus YGL227W, strain vid30, hits give low values 1.02 | locus YGL240W, strain doc1, hits give low values 1.01 | locus YGL248W, strain PDE1, hits give low values 1.01 | locus YGL253W, strain hxk2, hits give low values 1.04 | locus YGR078C, strain PAC10, hits give low values 1.02 and 0.978 | locus YGR135W, strain pre9, hits give low values 1.03 | locus YGR229C, strain SMI1, hits give low values 1.01 | locus YGR252W, strain gcn5, hits give low values 1.04 | locus YHR013C, strain ard1, hits give low values 1.06 | locus YHR027C, strain rpn1, hits give low values 1.04 | locus YHR030C, strain SLT2, hits give low values 1 and 1.03 | locus YHR079C, strain IRE1 (second series), hits give low values 1.01 | locus YHR079C, strain IRE1, hits give low values 1.03 | locus YHR094C, strain hxt1, hits give low values 1.01 | locus YHR129C, strain ARP1, hits give low values 1 | locus YHR142W, strain chs7, hits give low values 1.05 | locus YHR200W, strain rpn10, hits give low values 1.03 | locus YIL066C, strain RNR3, hits give low values 1.02 | locus YIL073C, strain SPO22, hits give low values 1.11 | locus YIL125W, strain kgd1, hits give low values 1 | locus YIR030C, strain dcg1, hits give low values 1.01 | locus YJL092W, strain hpr5, hits give low values 1.02 | locus YJL095W, strain BCK1 (second series), hits give low values 1.02 | locus YJL095W, strain BCK1, hits give low values 1.02 and 1.04 | locus YJL115W, strain asf1, hits give low values 1.03 | locus YJL129C, strain trk1, hits give low values 1.05 | locus YJL134W, strain LCB3, hits give low values 1 | locus YJL154C, strain vps35, hits give low values 1.01 | locus YJL164C, strain tpk1, hits give low values 1.02 | locus YJL166W, strain qcr8, hits give low values 1.01 | locus YJL168C, strain set2, hits give low values 1.02 | locus YJL187C, strain SWE1 (second series), hits give low values 1.01 | locus YJL187C, strain SWE1, hits give low values 1.01 | locus YJR043C, strain POL32, hits give low values 1.01 | locus YJR066W, strain TOR1, hits give low values 0.98
